# Experimental data published in the supplement of paper PMC8728848.
# Many of the other results were omitted from the sample, so the strongest signals are more common in it than they were.
# B1: SfaEH (Escherichia coli), Q1RDG5 (protein)
# chain: LLCRNNQTGQVFNSGDTSFRVNVSPVVQYDKSISVLDLSQLVSCQNEDSTGQNYDYLKILKGSGFSPALDTKTYGRLDFTSRPTGYARQLPLQFDLQVTEAFYQYGVWKPFPAKLYLYPAPGVFGKVINNGDLLATLYVNKFSTKGQEAGERNFTWRFYATNDVYIQTGTCRVSSNNVKVDLPSYPGGPVTVPLTVRCDQTQSVSYTLSGPVTGSGNTVFANTAASGSGGVGIQLSDNVGPVPAGQPRSLGQVGSSPVSLGLKASYALTGQASPTPGAVQSVINVTFSYN
# Legend:
# Assay in all cases: glycan array binding signal (z-score within array); higher = stronger binding
# Conditions in all cases: glycan notation: IUPAC condensed, linker removed
# [1] = molecular target: Glc(a1-4)Glc(a1-4)Glc(a1-4)Glc
# Procedure, shortened: (§1)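 The binding signal is a Z-score computed within each array. Data were drawn from 3228 arrays in the Consortium for Functional Glycomics database, restricted to those with a known protein sequence. Scores were averaged over arrays of the same protein sequence at different concentrations or buffers, and over linkers, and negative values can be taken as non-binding.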
# [2] = molecular target: GlcNAc(a1-4)Gal(b1-3)GlcNAc
# Procedure, shortened: as §1
# [3] = molecular target: GlcNAc(a1-4)Gal(b1-4)GlcNAc(b1-3)Gal(b1-4)Glc
# Procedure, shortened: as §1
# [4] = molecular target: GlcNAc(b1-2)Man(a1-3)[GlcNAc(b1-2)Man(a1-6)]Man(b1-4)GlcNAc(b1-4)GlcNAc
# Procedure, shortened: as §1
# [5] = molecular target: GlcNAc(b1-2)[GlcNAc(b1-6)]Man(a1-6)[GlcNAc(b1-2)Man(a1-3)]Man(b1-4)GlcNAc(b1-4)GlcNAc
# Procedure, shortened: as §1
# [6] = molecular target: GlcNAc(b1-3)Gal(b1-4)GlcNAc(b1-2)[GlcNAc(b1-3)Gal(b1-4)GlcNAc(b1-6)]Man(a1-6)[GlcNAc(b1-3)Gal(b1-4)GlcNAc(b1-2)Man(a1-3)]Man(b1-4)GlcNAc(b1-4)GlcNAc
# Procedure, shortened: as §1
# [7] = molecular target: GlcNAc(b1-3)Gal(b1-4)GlcNAc(b1-3)[GlcNAc(b1-3)Gal(b1-4)GlcNAc(b1-3)]GalNAc
# Procedure, shortened: as §1
# [8] = molecular target: Man(a1-2)Man(a1-3)[Man(a1-2)Man(a1-6)]Man(a1-6)[Man(a1-2)Man(a1-2)Man(a1-3)]Man
# Procedure, shortened: as §1
# Man(b1-4)GlcNAc = molecular target: Man(b1-4)GlcNAc
# Procedure, shortened: as §1
# [9] = molecular target: Neu5Ac(a2-3)Gal(b1-3)GlcNAc(b1-2)Man(a1-3)[Neu5Ac(a2-3)Gal(b1-3)GlcNAc(b1-2)Man(a1-6)]Man(b1-4)GlcNAc(b1-4)GlcNAc
# Procedure, shortened: as §1
# [10] = molecular target: Neu5Ac(a2-3)Gal(b1-3)GlcNAc(b1-4)Gal(b1-4)Glc
# Procedure, shortened: as §1
# [11] = molecular target: Neu5Ac(a2-3)Gal(b1-4)GlcNAc(b1-3)Gal(b1-4)GlcNAc(b1-3)Gal(b1-4)GlcNAc
# Procedure, shortened: as §1
# [12] = molecular target: Neu5Ac(a2-3)Gal(b1-4)GlcNAc(b1-6)[Gal(b1-3)]GalNAc
# Procedure, shortened: as §1
# [13] = molecular target: Neu5Ac(a2-3)Gal(b1-4)[Fuc(a1-3)]GlcNAc(b1-3)Gal(b1-4)[Fuc(a1-3)]GlcNAc(b1-3)Gal(b1-4)[Fuc(a1-3)]GlcNAc
# Procedure, shortened: as §1
# [14] = molecular target: Neu5Ac(a2-3)[Neu5Ac(a2-6)]GalNAc
# Procedure, shortened: as §1
# [15] = molecular target: Neu5Ac(a2-6)Gal(b1-4)GlcNAc(b1-2)[Neu5Ac(a2-6)Gal(b1-4)GlcNAc(b1-6)]Man(a1-6)[Neu5Ac(a2-6)Gal(b1-4)GlcNAc(b1-2)Man(a1-3)][GlcNAc(b1-4)]Man(b1-4)GlcNAc(b1-4)GlcNAc
# Procedure, shortened: as §1
# [16] = molecular target: Neu5Ac(a2-6)Gal(b1-4)GlcNAc(b1-3)Gal(b1-3)GlcNAc
# Procedure, shortened: as §1
# [17] = molecular target: Neu5Ac(a2-6)Gal(b1-4)GlcNAc(b1-3)Gal(b1-4)GlcNAc(b1-6)[Gal(b1-3)]GalNAc
# Procedure, shortened: as §1
# [18] = molecular target: Neu5Ac(a2-6)Gal(b1-4)GlcNAc(b1-3)Gal(b1-4)[Fuc(a1-3)]GlcNAc(b1-3)Gal(b1-4)[Fuc(a1-3)]GlcNAc
# Procedure, shortened: as §1
# [19] = molecular target: Neu5Ac(a2-6)Gal(b1-4)GlcNAc(b1-3)[Neu5Ac(a2-6)Gal(b1-4)GlcNAc(b1-6)]GalNAc
# Procedure, shortened: as §1
# [20] = molecular target: Neu5Ac(a2-6)Gal(b1-4)GlcNAc(b1-6)[Gal(b1-3)]GalNAc
# Procedure, shortened: as §1
# [21] = molecular target: Neu5Ac(a2-6)GlcNAc(b1-4)GlcNAc
# Procedure, shortened: as §1
# [22] = molecular target: Neu5Ac(a2-6)GlcNAc(b1-4)GlcNAc(b1-4)GlcNAc
# Procedure, shortened: as §1
# [23] = molecular target: Neu5Ac(a2-8)Neu5Ac(a2-3)Gal(b1-4)Glc
# Procedure, shortened: as §1
# [24] = molecular target: Neu5Ac(a2-8)Neu5Ac(a2-8)Neu5Ac(a2-3)Gal(b1-4)Glc
# Procedure, shortened: as §1
# [25] = molecular target: Neu5Ac(a2-8)Neu5Gc(a2-3)Gal(b1-4)GlcNAc
# Procedure, shortened: as §1
# [26] = molecular target: Neu5Gc(a2-3)Gal(b1-4)GlcNAc(b1-3)Gal(b1-4)GlcNAc(b1-2)Man(a1-3)[Neu5Gc(a2-3)Gal(b1-4)GlcNAc(b1-3)Gal(b1-4)GlcNAc(b1-2)Man(a1-6)]Man(b1-4)GlcNAc(b1-4)GlcNAc
# Procedure, shortened: as §1
# [27] = molecular target: Neu5Gc(a2-8)Neu5Gc(a2-6)Gal(b1-4)GlcNAc
# Procedure, shortened: as §1
binder,measurement,setting,value
B1,glycan array binding signal (z-score),[1],-0.651
same,glycan array binding signal (z-score),[2],-0.403
same,glycan array binding signal (z-score),[3],-0.748
same,glycan array binding signal (z-score),[4],0.345
same,glycan array binding signal (z-score),[5],-0.668
same,glycan array binding signal (z-score),[6],2.3
same,glycan array binding signal (z-score),[7],0.026
same,glycan array binding signal (z-score),[8],0.008
same,glycan array binding signal (z-score),Man(b1-4)GlcNAc,-0.49
same,glycan array binding signal (z-score),[9],-0.547
same,glycan array binding signal (z-score),[10],-0.421
same,glycan array binding signal (z-score),[11],7.11
same,glycan array binding signal (z-score),[12],2.32
same,glycan array binding signal (z-score),[13],0.9
same,glycan array binding signal (z-score),[14],3.69
same,glycan array binding signal (z-score),[15],-0.534
same,glycan array binding signal (z-score),[16],-0.233
same,glycan array binding signal (z-score),[17],0.079
same,glycan array binding signal (z-score),[18],-0.154
same,glycan array binding signal (z-score),[19],2.22
same,glycan array binding signal (z-score),[20],0.841
same,glycan array binding signal (z-score),[21],-0.508
same,glycan array binding signal (z-score),[22],1.19
same,glycan array binding signal (z-score),[23],0.69
same,glycan array binding signal (z-score),[24],0.437
same,glycan array binding signal (z-score),[25],-0.786
same,glycan array binding signal (z-score),[26],-0.442
same,glycan array binding signal (z-score),[27],2.33
